hcDAF-12 act = H. contortus DAF-12 nuclear receptor activators, primary screen, cell-based, luminescence, HEK293, lit1-tk-luc reporter; HEK293 hcDAF-12 lit1-tk-luc reporter; 0% DMSO, 100% Δ7-dafachronic acid; activation, % at 6.8 µM; 370,000 compounds, 1.4% hits;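 active = activation above the mean of all tested compounds plus 3 SD, cut at about 5.5% in these data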;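 also: 100% = response to 3 µM Δ7-dafachronic acid high control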
AHR activator = AHR activators, primary screen, cell-based, luminescence, luciferase reporter, human. Aryl hydrocarbon receptor (Homo sapiens), P35869. AHR-responsive luciferase reporter cells. activation, % at 5 µM. 320,000 compounds, 2.5% hits; in the data active = activation above about 47%;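 also: 0% = vehicle wells and 100% = reference agonist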
Target sequence (P35869 whole entry, looked up): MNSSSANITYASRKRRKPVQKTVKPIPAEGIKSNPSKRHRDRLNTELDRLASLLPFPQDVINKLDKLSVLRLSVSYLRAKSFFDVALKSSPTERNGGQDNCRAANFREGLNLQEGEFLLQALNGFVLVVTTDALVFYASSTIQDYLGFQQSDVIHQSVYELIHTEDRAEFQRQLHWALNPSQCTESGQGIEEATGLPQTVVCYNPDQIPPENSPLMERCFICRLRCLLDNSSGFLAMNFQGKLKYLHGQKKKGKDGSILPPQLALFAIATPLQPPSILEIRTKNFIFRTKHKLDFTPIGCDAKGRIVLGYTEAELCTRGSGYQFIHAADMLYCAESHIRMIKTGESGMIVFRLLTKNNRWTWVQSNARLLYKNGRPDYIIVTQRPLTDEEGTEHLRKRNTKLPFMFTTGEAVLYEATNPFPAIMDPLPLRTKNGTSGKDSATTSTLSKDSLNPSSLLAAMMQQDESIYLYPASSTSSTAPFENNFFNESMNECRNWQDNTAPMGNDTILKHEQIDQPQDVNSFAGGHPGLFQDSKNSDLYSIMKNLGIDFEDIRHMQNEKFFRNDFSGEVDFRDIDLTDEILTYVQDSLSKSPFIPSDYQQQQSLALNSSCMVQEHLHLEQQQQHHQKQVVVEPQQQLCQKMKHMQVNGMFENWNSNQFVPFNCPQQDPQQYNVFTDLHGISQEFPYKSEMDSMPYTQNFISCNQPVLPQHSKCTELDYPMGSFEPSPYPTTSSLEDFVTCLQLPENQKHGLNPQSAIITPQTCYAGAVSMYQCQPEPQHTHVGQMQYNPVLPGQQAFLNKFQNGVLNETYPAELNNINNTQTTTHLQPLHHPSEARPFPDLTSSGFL
ssDAF-12 act = S. stercoralis DAF-12 nuclear receptor activators, primary screen, cell-based, luminescence, HEK293, GRIP1 co-expression, lit1-tk-luc; HEK293 ssDAF-12/GRIP1 lit1-tk-luc reporter; % of 3 µM dafachronic acid response; activation, % at 6.8 µM; 370,000 compounds, 1% hits; AID 652126, 2013; Nuclear hormone receptor DAF-12 (Strongyloides stercoralis);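 active = activation above the mean over all tested compounds plus 3 SD, cut at about 0.9% in these data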;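 also: 0% = DMSO-only wells and 100% = 3 µM delta7-dafachronic acid wells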
DAX1 inh-1 = DAX1 (NR0B1) inhibitors on StAR promoter, primary screen, cell-based, luminescence, SF-1 (NR5A1), full-length DAX-1; HEK293T StAR-luciferase reporter, SF-1/DAX-1 repression relief; inhibition, % at 6.8 µM; 370,000 compounds, 1.1% hits; AID 652010, 2013;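 active = inhibition above the mean over all tested compounds plus 3 SD, cut at about 3.6% in these data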;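 also: 0% = DAX-1 cells with DMSO and 100% = cells lacking DAX-1 with DMSO; higher inhibition means more luminescence from relief of DAX-1 repression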
hgDAF-12 ag = H. glycines DAF-12 receptor agonists, primary screen, cell-based, luminescence, HEK293, GAL4 fusion, UAS-luciferase; Nuclear hormone receptor DAF-12 (Heterodera glycines), GAL4 fusion; HEK293 GAL4-hgDAF12 UAS-luciferase reporter, agonist luminescence; normalized to butyrate control; activation, % at 6.8 µM; 370,000 compounds, 1.8% hits;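 active = activation above a cutoff set at the mean of all screened compounds plus 3 SD, cut at about 10% in these data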;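 also: 0% = DMSO wells and 100% = sodium butyrate wells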
DAX1 inh-2 = DAX1 (NR0B1) inhibitors, primary screen, cell-based, HEK293, Gal4-DAX1, luciferase luminescence; 340,000 compounds, 0.99% hits; Nuclear receptor subfamily 0 group B member 1 (Homo sapiens), P51843; HEK293 Gal4-DAX1 luciferase reporter; inhibition, % at 6.75 µM;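 active = inhibition above the mean over all tested compounds plus 3 SD, cut at about 4.2% in these data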;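 also: 0% = DAX1-transfected cells with DMSO and 100% = empty-vector control cells with DMSO; inhibition shows as a rise in luminescence from relieved DAX1 repression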
Active calls of the source: *; / = not tested or not shown. This is a sample that favours compounds with a hit; in the whole collection about 5.7% have one here.

SMILES	hcDAF-12 act	AHR activator	ssDAF-12 act	DAX1 inh-1	hgDAF-12 ag	DAX1 inh-2
CCC(C)NC(=O)Cn1cc(S(=O)(=O)N2CCCC2)c(S(=O)(=O)N2CCCC2)c1 (centres undefined)	-1.9	0.1	-0.8	-0.3	3.3	0.9
O=C(Cc1cccs1)N=Nc1c(O)[nH]c2ccccc12	-0.6	7.6	-0.7	1.2	-1.0	2.8
CC(C)Oc1ccc(F)cc1-c1cc(C(=O)Nc2ccc(C(C)(C)C)cc2)[nH]n1	-1.0	/	-1.2	-0.8	0.0	/
COc1ccc2oc(C(=O)OC(C)C(=O)N3C(C)CCCC3C)c(C)c2c1 (centres undefined)	-1.4	0.3	-1.2	0.0	-0.1	-0.3
CSc1nc2ccccc2c(=O)n1C1CCOC(C)(C)C1 (centres undefined)	-1.2	0.8	-1.6	-0.2	-0.4	0.1
CC(=O)Nc1ccc(NCN2C(=O)[C@@H]3[C@H]4CC[C@H](C4)[C@@H]3C2=O)cc1	-0.5	1.2	-1.1	-0.3	-0.7	0.6
Cc1cccnc1C(NC(=O)C1CCN(CCCc2ccccc2)CC1)c1ccc(F)cc1 (centres undefined)	-1.9	/	-0.9	0.2	0.5	/
CCCCCCNC(=O)c1c(O)c2cccc3c2n(c1=O)CCC3	0.1	19.4	-0.8	0.5	-0.7	0.1
Cc1ccc(N=Nc2c(O)n(CN3CCOCC3)c3ccccc23)cc1	/	41.4	/	/	/	3.0
CC(OC(=O)c1cc(=O)[nH]c2ccccc12)C(=O)c1ccccc1 (centres undefined)	-1.5	0.1	-0.6	-0.3	-2.4	/
O=C(Cc1nnc(NC(=O)Nc2ccccc2)s1)Nc1ccccc1	0.3	5.9	-0.9	-0.4	0.1	/
COC(=O)C1=C(C)N(Cc2ccc(C(F)(F)F)cc2)C(=NCc2ccccc2)NC1c1ccc(C(F)(F)F)cc1 (centres undefined)	1.6	/	-1.1	0.6	1.7	/
Cc1ccc(-c2cc(=O)c3ccccc3[nH]2)cc1	1.1	50.0*	-0.9	0.1	3.7	3.0
CSCC[C@H](NC(=O)OC(C)(C)C)C(=O)N1CCC(C(=O)N[C@@H](C)C(=O)NC(C)c2ccccc2)CC1 (some centres undefined)	-1.8	-0.9	-1.6	-0.4	2.4	8.3*
N#Cc1cnn2c(=O)[nH]cnc12	0.2	/	-1.4	0.8	-1.2	0.3
C=C(C)CSc1nc2ncc(Cl)cc2[nH]1	-0.2	13.9	-0.8	-0.2	0.3	-0.2
Cc1sc2c(c1C)C(=O)NC(c1ccccc1F)N2 (centres undefined)	0.5	26.1	0.8	0.5	4.0	1.3
CCc1cc2ccccc2nc1SCC(=O)NC1CCCC1	-1.2	2.5	-0.4	-0.1	1.4	-1.4
CCc1ccc(-c2nc(SCC(=O)NC3CCS(=O)(=O)C3)n[nH]2)cc1 (centres undefined)	0.6	6.0	0.5	3.6*	0.1	2.8
Cc1nc2ccccc2c(=O)n1NC(=O)c1ccc(Cl)c(Cl)c1	-1.0	1.3	-0.5	0.1	-0.9	0.7
COc1ccc(CN2C(=O)c3cccnc3C2=O)cc1S(=O)(=O)N(C)c1ccc(C)cc1	-1.5	2.1	-0.7	-0.4	0.2	-0.2
Cc1ccc(S(=O)(=O)SC/C=C/CSS(=O)(=O)c2ccc(C)cc2)cc1	0.1	/	-0.5	-0.5	0.9	5.5*
O=C(NC(=S)Nc1ccccc1N1CCOCC1)c1ccc(Br)cc1	-1.4	55.4*	-1.5	-1.7	2.2	0.2
CC(C)[C@H](NC(=O)C1CCC(CNC(=O)[C@@H]2CCCN2C(=O)OC(C)(C)C)CC1)C(=O)O (some centres undefined)	-0.4	/	-1.0	0.0	-0.2	1.5
COc1ccc(/C=C/S(=O)(=O)NCc2ccc(F)cc2)c(CNC(=O)OC(C)(C)C)c1	-1.9	/	-0.4	-1.9	1.6	/
SMILES	hcDAF-12 act	AHR activator	ssDAF-12 act	DAX1 inh-1	hgDAF-12 ag	DAX1 inh-2
O=C(NCc1ccc(F)cc1)c1c2c(nc3ccccc13)CCN(Cc1ccccc1)C2	3.8	2.3	-1.0	0.0	-1.8	4.8*
O=C(COC(=O)c1cccc(C(=O)OCC(=O)c2ccc(Br)cc2)n1)c1ccc(Br)cc1	-1.9	0.5	-1.2	0.9	-0.3	-0.4
O=C(N/N=C/c1cc2c(c([N+](=O)[O-])c1)OCO2)c1ccncc1	1.8	60.8*	-0.6	0.1	-0.5	3.8
O=C(Nc1cccc(Cl)c1Cl)c1ccc(-c2ccccc2)cc1	1.6	65.3*	0.1	0.5	4.1	2.4
NNC(=O)c1nc[nH]c1C(=O)Nc1ccccn1	1.3	20.9	0.2	-0.4	6.2	4.3*
CCN(CC)CC(O)Cn1c(-c2cccc(Cl)c2)nc2cc(C)c(C)cc21 (centres undefined)	1.8	0.1	-0.7	0.6	2.0	4.2*
Nc1nc(SCc2ccccn2)c2ncn(C3CCCC3)c2n1	-1.0	/	-0.6	0.9	10.5*	2.3
CCCn1c(-c2cccc([N+](=O)[O-])c2)nc2c1c(=O)[nH]c(=O)n2Cc1ccccc1	-0.3	1.2	-1.0	-0.9	-0.1	6.4*
Cc1ccc(-n2nc(C)c(C3(O)C(=O)N(C)c4ccccc43)c2N)cc1 (centres undefined)	2.6	19.2	-1.0	-0.4	1.5	-1.3
COc1ccc(OCC(=O)N2CCc3ccccc32)c([N+](=O)[O-])c1	5.6*	/	0.2	3.6	5.0	2.0
Cc1ccc(-c2nn(-c3ccccc3)cc2C(N)=O)o1	2.2	26.0	-1.2	0.9	3.4	0.0
NNC(=O)CNc1ccccc1Cl	-0.3	8.5	1.0*	0.2	-0.5	1.9
CCC(C)(NC(=O)c1ccc2c(c1)OCO2)C(=O)NC1CCCCC1 (centres undefined)	0.4	11.5	-1.1	0.1	-3.9	0.7
CCOc1ccc2nc(SCc3ccccc3C#N)sc2c1	0.8	-3.5	-1.1	1.2	10.6*	2.6
Clc1cccc(Cc2c(-c3cccc(Cl)c3)nc3c4ccccc4ccn23)c1	3.8	/	1.1*	0.8	3.0	/
Cc1c(C(=O)OC2CCCC2)[nH]c2c1C(=O)CC(c1ccco1)C2 (centres undefined)	-2.7	57.4*	-1.5	3.0	-1.0	-4.9
COc1ccccc1NC(=O)/C=C\c1ccco1	5.6*	24.2	-0.2	0.1	3.1	1.2
COc1ccc2ccccc2c1/C=N/Nc1cccc(C(=O)O)c1	1.2	4.2	-0.1	0.4	2.7	0.8
O=C(CN1CCOCC1)NNC(=S)Nc1ccccc1	-0.5	3.4	-1.6	-0.3	-0.4	6.1*
COc1ccc(-c2nnn(Cc3ccccc3F)n2)cc1	1.6	0.2	0.1	0.4	12.5*	3.4
CN=c1scc(-c2ccc(F)cc2)n1/N=C/c1ccc(O)c(O)c1	6.3*	/	-0.8	0.8	-0.5	-0.6
CCCCN1C(=O)/C(=C2\SC(N3CCCCC3)=NC2=O)c2ccccc21	3.1	29.0	-1.7	1.7	6.9	4.3*

Assay outcomes (PubChem BioAssay)
